# Bioassay records deposited in PubChem by National Center for Advancing Translational Sciences (NCATS).
# This is a sample that favours compounds with a hit; in the whole collection about 18% have one here.
# DT40 TDP1 CPT: qHTS for Inhibitors of human tyrosyl-DNA phosphodiesterase 1 (TDP1): qHTS in cells in presence of CPT; chicken DT40 Tdp1-/-;hTDP1 cells + 20 nM CPT, ATP luminescence, 48 h; Potency, µM (titrated, usually from 46.2 µM), inactives show top-dose activity change, negative = growth inhibition, usual class: inhibitors; hit rate 12% among 420,000; AID 686979, 2013; further: potency means the concentration at half of the fitted maximal effect; on the % scale 0 is the no-effect control and ±100 the full control effect; nearly all actives have a fitted effect of over 55% in size
#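 Chicken DT40 Tdp1-/- cells complemented with human TDP1, 400 cells/well, exposed to compounds plus 20 nM camptothecin for at least 48 h at 37 C; viability read as ATP content by CellTiter-Glo luminescence.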
# DT40 TDP1 no CPT: qHTS for Inhibitors of human tyrosyl-DNA phosphodiesterase 1 (TDP1): qHTS in cells in absence of CPT. AID 686978, 2013. hit rate 15% among 420,000. DT40 Tdp1-/- hTDP1 cells, no CPT, ATP luminescence, 48 h. Potency, µM (top dose mostly 46.2 µM), for the others: at the highest dose activity change, negative = growth inhibition, most hits filed as inhibitors; further: potency means the concentration at half of the fitted maximal effect; on the % scale 0 is the no-effect control and ±100 the full control effect; nearly all actives have a fitted effect of over 55% in size
#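 Cells were dispensed at 400 per well, compounds added by pin tool, plates incubated ≥48 hr at 37 °C, then CellTiter-Glo added for 30 min at room temperature before luminescence reading. Line: DT40 Tdp1-/- complemented with hTDP1; camptothecin omitted.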
# IL1B secr inh: qHTS for Inhibitors of Inflammasome Signaling: IL-1-beta AlphaLISA Primary Screen; activity change, % at 57.5 µM; THP-1 LPS/ATP IL-1B secretion, AlphaLISA, 16 h; hits give low values; hit rate 4.7% among 360,000; AID 743279, 2014; in the data active means activity change below about -50%; inconclusive means mostly about -30% to -49%; further: on the % scale 0 is the no-effect control and ±100 the full control effect
#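 Secreted IL-1B measured by AlphaLISA bead assay after 16 h compound exposure of THP-1 cells; compounds (final up to 57.5 uM) added 1 h before LPS (250 ng/mL) and ATP (1.25 mM) stimulation; lower signal means less secretion.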
# HepG2 tox: qHTS for Inhibitors of TGF-b: Cytotox Counterscreen. HepG2 CAGA-GFP viability, ATP luminescence, 18 h. Potency, µM (titrated, usually from 46.1 µM), for inactives: top-dose activity change, negative = cytotoxicity, actives largely listed as cytotoxic. hit rate 0.76% among 410,000; further: potency means the concentration at half of the fitted maximal effect
#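 HepG2 CAGA-GFP cells (1000/well, DMEM with 1% FBS) received compound, then TGF-beta at 500 pg/mL final, and were incubated 18 hours at 37 degrees C. Viability was read by CellTiter-Glo luminescence. Media-only wells were set as complete cell-killing and DMSO as no toxicity.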
# TDP1 block: qHTS Assay for Inhibitors of Tyrosyl-DNA Phosphodiesterase (TDP1). hit rate 0.28% among 350,000. Potency, µM (highest dose often 130 µM), inactives show top-dose activity change, negative = inhibition, most hits filed as inhibitors. Tyrosyl-DNA phosphodiesterase 1 (Homo sapiens), Q9NUW8. AID 485290, 2010. recombinant TDP1, AlphaScreen DNA substrate cleavage; further: potency means the concentration at half of the fitted maximal effect; on the % scale 0 is the no-effect control and ±100 the full control effect; nearly all actives have a fitted effect of over 40% in size
# Target sequence (Q9NUW8 whole entry, looked up): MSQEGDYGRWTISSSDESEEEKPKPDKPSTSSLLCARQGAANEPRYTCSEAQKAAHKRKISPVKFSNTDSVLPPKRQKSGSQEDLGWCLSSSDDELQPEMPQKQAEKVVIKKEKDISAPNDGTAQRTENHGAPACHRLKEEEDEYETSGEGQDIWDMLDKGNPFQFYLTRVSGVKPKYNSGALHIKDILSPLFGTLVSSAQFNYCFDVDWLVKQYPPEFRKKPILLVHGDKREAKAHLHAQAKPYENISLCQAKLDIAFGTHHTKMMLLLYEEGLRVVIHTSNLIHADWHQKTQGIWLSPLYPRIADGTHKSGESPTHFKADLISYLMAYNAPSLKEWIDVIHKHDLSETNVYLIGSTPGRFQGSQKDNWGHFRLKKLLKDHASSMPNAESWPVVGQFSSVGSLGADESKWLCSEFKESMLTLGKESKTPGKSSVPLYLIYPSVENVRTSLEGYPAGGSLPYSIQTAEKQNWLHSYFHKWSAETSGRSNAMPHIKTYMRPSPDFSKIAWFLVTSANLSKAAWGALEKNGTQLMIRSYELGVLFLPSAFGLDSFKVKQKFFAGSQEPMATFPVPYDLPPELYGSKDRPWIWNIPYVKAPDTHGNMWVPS
#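 Signal: AlphaScreen proximity between streptavidin donor and anti-FITC acceptor beads on intact substrate. Reaction: Tdp1 1 nM, substrate 15 nM final, 5 min RT after 15 min compound preincubation.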
# TGFb SMAD3 inh: qHTS for Inhibitors of TGF-b; hit rate 1.2% among 410,000; Potency, µM (top dose mostly 46.1 µM), inactives show top-dose activity, negative = inhibition, most hits filed as inhibitors; AID 588855, 2011; HepG2 CAGA-GFP TGF-b/SMAD3 reporter, GFP fluorescence, 18 h; TGF-beta stimulated, 500 pg/mL final; further: potency means the concentration at half of the fitted maximal effect; on the % scale 0 is the no-effect control and ±100 the full control effect; nearly all actives have a fitted effect of over 65% in size
#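 Inhibition was scored as loss of TGF-beta-induced (500 pg/mL final, 18 hours, 37 degrees C) GFP in HEPG2 cells carrying a CAGA-GFP reporter, in DMEM with 1% FBS. Well GFP was summed per cell; Activity was normalised to unstimulated and stimulated DMSO wells, then concentration-response fitting.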
# Starred values were filed as active, the others as inactive; ? = inconclusive; . = no result shown; [ ] = remark or other dose. Unless noted, the call rests on the fitted dose curve; in most records, active means well fitted curve in the direction sought with a large enough effect; inconclusive means small, poorly fitted or top-dose-only effect, or another doubt; inactive means no such curve, though single readings can be large; an effect the other way counts as inactive or inconclusive.
SMILES,DT40 TDP1 CPT,DT40 TDP1 no CPT,IL1B secr inh,HepG2 tox,TDP1 block,TGFb SMAD3 inh
O=C(c1cc(-c2ccncc2)nc2ccc(Br)cc12)N1CCN(c2ccccn2)CC1,?,12µM*,-1,-33%,4%,-1%
CN(CCOc1cccc(C(F)(F)F)c1)Cc1ccccc1,?,?,5,9%,0%,-6%
COc1ccc(C(C)=O)cc1CSc1nnc(Nc2c(C)cccc2C)s1,21µM*,?,-28,-5%,6%,?
CCOc1cc(/C=N\O)cc(Cl)c1OCC,-19%,-15%,-7,-44%,2%,5%
Cc1cccc(C)c1NC(=O)CN1CCN(C(=O)CN2C(=O)NC3(CCCCC3C)C2=O)CC1 (configuration not stated),-20%,-11%,42,-2%,1%,-7%
CCOc1ccc(NC(=O)c2oc3ccccc3c2NC(=O)c2cc3ccccc3o2)cc1,-26%,?,.,-3%,4%,?
CC1=Nc2cc(C(=O)NCCCN3CCN(C)CC3)ccc2Sc2ccc(C)cc21,?,18µM*,-2,-39%,3%,?
COc1ccc(C2C(C(=O)Nc3ccccc3)=C(C)Nc3nc(-c4ccccc4)nn32)cc1OC (configuration not stated),-29%,-19%,.,-49%,0%,-22%
O=C(CNS(=O)(=O)c1cccs1)N1CCN(c2cccc(C(F)(F)F)c2)CC1,16µM*,21µM*,.,-36%,5%,0%
COc1cccc(/C=N/NC(=O)c2c(C)nc3ccc(Br)cn23)c1O,4.6µM*,3.3µM*,187,-19%,56µM*,?
Cc1nc2c(OCCC3CCCCC3)cccn2c1N(C)C(=O)CCC1CCCC1,?,16µM*,-53*,18µM*,.,16µM*
CN(N=Cc1ccccc1)C(=S)Nc1ccccc1,-76%,12µM*,44,2%,.,8%
COc1ccc(SCC(Cc2ccccc2)N2CCN(CCc3ccccc3)CCC2=O)cc1 (configuration not stated),.,.,.,-20%,15%,?
Cc1cccc(CNC(=O)c2cnn(-c3ncc4c(n3)-c3ccccc3CC4)c2C2CC2)n1,7%[9.04 µM],5%,.,.,.,.
CN(C)c1ccc(S(=O)(=O)N2CCCCC2)cc1NC(=O)C1=NN(c2ccccc2)C(=O)CC1,?,?,7,1%,3%,1%
Cc1ccc(C2=Nc3ccccc3N(CC(=O)Nc3cccc(F)c3)C(=O)C2)cc1C,?,18µM*,.,-32%,11%,?
Cc1cn([C@H]2C[C@H](O)[C@@H](CNCc3cc(Br)ccc3OCc3ccccc3)O2)c(=O)[nH]c1=O,?,?,-23,-5%,.,12%
CCC1(c2ccc(O)cc2)NC(=O)NC1=O (configuration not stated),.,.,.,.,12%,.
O=S(=O)(Nc1ccc2c(c1)OCCO2)c1cccc2cccnc12,-20%,?,19,0%,6%,0%
CCOC(=O)c1[nH]c2c(c1Cc1ccccc1OC)C(=O)CC(c1ccc(OC)cc1)C2 (configuration not stated),?,23µM*,.,-2%,5%,6%
COC(=O)c1ccccc1NC(=O)C1=CC(c2ccc3c(c2)OCO3)=NS(=O)(=O)N1C,2%,-5%,.,6%,11%,141%
CC1CN(C(=O)COC(=O)c2cccc(S(=O)(=O)N3CCc4ccccc43)c2)CC(C)O1 (configuration not stated),?,?,15,-180%,-3%,-9%
CC1CCC(C(C)C)C(OC(=O)Cn2c(-c3ccc(Cl)cc3)[n+](C)c3ccccc32)C1 (configuration not stated),2.3µM*,2.1µM*,-91*,11µM*,.,?
O=C(Nc1cccc(Cl)c1Cl)c1csc([C@@H]2O[C@H](CO)[C@@H](O)[C@H]2O)n1,23µM*,?,25,-5%,.,14%
CCc1cnc(Nc2nc(C(N)Cc3ccc(Cl)cc3)cs2)nc1 (configuration not stated),?,?,?,-110%,.,?
SMILES,DT40 TDP1 CPT,DT40 TDP1 no CPT,IL1B secr inh,HepG2 tox,TDP1 block,TGFb SMAD3 inh
CC(C)(C)c1ccc(OCCC(=O)Nc2ccc(N3CCOCC3)cc2N2CCOCC2)cc1,16µM*,16µM*,-51*,-2%,1%,?
COc1ccc(CNC(=O)C2CC(c3ccccc3C(F)(F)F)=NO2)cc1 (configuration not stated),0%,-10%,-15,0%,0%,-30%
COc1ccc(Cl)cc1NC(=S)Nc1ccccc1C,?,23µM*,-10,10%,7%,-3%
COc1ccccc1N(C(=O)c1snc(C(N)=O)c1N)C(C(=O)NCc1ccccc1)c1ccc(C)o1 (configuration not stated),?,?,-73*,-32%,2%,-17%
CCn1c(-c2ccccc2F)nc2cc(NC(C)=O)cc(C(=O)N3CCNC(=O)C3CC(=O)OC)c21 (configuration not stated),4%,0%,.,.,.,.
CN(C)c1ccc(Nc2ncnc3ccc(Br)cc23)cc1,?,?,-10,-38%,.,-14%
Cc1ccc(-c2nc3c(c(SCC(=O)N4CCOCC4)n2)Cc2c(CO)cnc(C)c2O3)cc1,23µM*,10µM*,5,4%,9%,13%
C/C(=N\NC(=O)c1ccc(O)cc1)c1ccc(NC(=O)Cc2ccccc2)cc1,?,?,-11,-1%,2%,1%
COc1ccc(-c2nc3cnc(OC)nc3n(C3CC3)c2=O)cc1,4%,-18%,.,.,.,.
COC(=O)C(C(=O)OC)C1C=CCN(C(C)=O)C1 (configuration not stated),9%,-1%,42,-2%,.,-22%
Cc1ccc(OCc2cc(C(=O)N3CCc4[nH]cnc4C3c3ccccn3)no2)cc1C (configuration not stated),?,-24%,17,-18%,11%,-3%
COc1ccc(Br)cc1CNC(=O)CCCn1c(=O)c2cccn2c2ccccc21,?,23µM*,.,-19%,0%,0%
O=C1NC[C@@H](CCCCN2C[C@H](Cc3ccccc3)N(CCC3CCCCC3)C(=O)C2=O)N(CCc2ccccc2)C1=O,?,?,-51*,.,.,.
CCC(=O)Nc1ccc2c(c1)Cc1cc([N+](=O)[O-])ccc1-2,?,6.5µM*,-5,0%,.,1%
